Compounds with a hit are over-represented: about 1.2% of the library has one in this group of screens.
aGal spleen mod = inhibitors or activators of human alpha-galactosidase in spleen homogenate | P06280 | human spleen homogenate, 4MU-alpha-Gal fluorescence, 40 min | Potency, µM (titrated, usually from 80 µM), inactives show at the top dose activity change, negative = inhibition, actives largely listed as inhibitors | 0.008% of 240,000 active | AID 2107;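 also: potency is read from the fitted curve at half-maximal effect; 0% = enzyme with vehicle and -100% = no enzyme basal signal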
Target sequence (P06280 32-429 limits assumed): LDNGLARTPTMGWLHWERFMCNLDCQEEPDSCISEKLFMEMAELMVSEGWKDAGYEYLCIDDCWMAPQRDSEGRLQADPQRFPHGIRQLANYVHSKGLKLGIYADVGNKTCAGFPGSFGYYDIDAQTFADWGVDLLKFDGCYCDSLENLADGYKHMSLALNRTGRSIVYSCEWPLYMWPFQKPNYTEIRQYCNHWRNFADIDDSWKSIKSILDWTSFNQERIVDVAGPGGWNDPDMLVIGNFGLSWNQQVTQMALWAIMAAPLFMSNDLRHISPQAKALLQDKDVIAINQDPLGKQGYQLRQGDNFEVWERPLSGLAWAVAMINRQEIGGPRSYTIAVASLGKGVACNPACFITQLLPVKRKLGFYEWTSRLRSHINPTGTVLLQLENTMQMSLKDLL
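Inhibition or activation of alpha-galactosidase in human spleen homogenate is scored by 4-MU fluorescence after 40 min at 37C, pH 5.0, with 1 mM substrate. AC50s come from concentration-response fitted to the Hill equation.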
HttQ103 aggreg = inhibitors of mutant huntingtin aggregate formation in PC12 cells | 1.1% of 220,000 active | Potency, µM (top dose mostly 46.1 µM), for the others: at the top dose activity change, negative = inhibition, usual class: inhibitors | PC12 HttQ103-GFP aggregates, Acumen cytometry, 40 h; also: potency is read from the fitted curve at half-maximal effect; % is scaled to controls: 0 for no effect and ±100 for the full control effect; nearly all actives have a fitted effect of over 60% in size
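Aggregates are detected as GFP objects 1–25 µm with signal 6 STDEV over background in lysates of induced PC12 cells. These carry Huntingtin exon 1 with 103 glutamines fused to GFP under an ecdysone promoter; compounds titrated.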
HTT ATP protect = protects HTT-Q103 PC12 cells, measured by ATP. PC12 HTT-Q103 induced, cytoprotection, ATP luminescence, 40 h. AID 1471. Potency, µM (top dose mostly 56.4 µM), without a hit: cytoprotection (ATP increase), actives largely listed as activators. 0.14% of 230,000 active; also: potency is read from the fitted curve at half-maximal effect; % of control where 0% means no effect; nearly all actives have a fitted effect of over 45% in size
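Cells were plated at 1500 per well in phenol red-free DMEM with 5% equine and 5% calf serum. Tebufenozide (100 nM final) and compounds were added, then ATPlite reagent, and luminescence was read.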
GLA inh pH 4.5 = inhibitors of human alpha-galactosidase A at pH 4.5; purified enzyme, 4-MU-alpha-Gal fluorescence, pH 4.5; activity change, negative = inhibition, % at 105 µM; 230,000 tested, under 10 active; AID 1467;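 also: 0% = full activity with enzyme and -100% = basal without enzyme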
Numbers without * were called inactive; ? = inconclusive; / = not tested or not shown; [ ] = dose if it differs, or a comment. Calls follow the shape of the dose curve; as a rule, active = well fitted curve in the direction sought with a large enough effect; inconclusive = small, poorly fitted or top-dose-only effect, or another doubt; inactive = no such curve, though single readings can be large; an effect the other way counts as inactive or inconclusive.

SMILES | aGal spleen mod | HttQ103 aggreg | HTT ATP protect | GLA inh pH 4.5
Nc1[nH]n2c(=O)cc(-c3ccccc3)nc2c1N=Nc1ccc(S(N)(=O)=O)cc1 | 0.8% | 19.8%[9.22 µM] | -7.7%[10 µM] | -25.7
COc1cccc(/C=N/NC(=O)c2cc3c(OC)cccc3[nH]2)c1O | 8.0% | 2.24µM* | -86.8%[10 µM] | 2.6
COc1ccccc1NC(=O)c1ccccc1NS(=O)(=O)c1cccs1 | 1.1% | -28.8% | 19.2%[10 µM] | -7.2
CC(=O)c1ccc(N2CCN(C(=S)Nc3ccc(Oc4ccccc4)cc3)CC2)cc1 | 3.6% | 12.6µM* | -54.4% | -10.4
Cc1noc(-c2ccc(CSCCC(=O)O)cc2)c1NC(=O)OC(C)c1ccccc1Cl (configuration not stated) | 6.2% | / | / | /
C=CCc1cccc(/C=N/NC(=O)CNc2ccccc2OC)c1O | 1.0% | 20µM* | -119.6% | -2.6
O=C1c2ccc(Oc3ccc4c(c3)C(=O)N(CCCO)C4=O)cc2C(=O)N1CCCO | 13.5% | 5.62µM* | -0.5% | 14.5
Cc1nc(C(F)(F)F)c(C(=O)N/N=C(\N)c2ccccn2)s1 | -1.7% | 22.4µM* | -164.1% | -8.1
CC(=O)c1c(O)cccc1O | -3.2% | / | / | /
c1cncc(-c2cncnc2NC2CCNCC2)c1 | -1.5% | / | 14.9% | /
Cc1ncc(CO)c(/C=N/NC(=O)c2ccc(O)cc2)c1O | -4.0% | ? | 11.4%[10 µM] | 0.7
CN(C)C=Nc1ncc2c([nH]c3ccccc32)c1C#N | ? | 6.31µM* | -21.4% | -0.3
COC(=O)Cc1sc(-c2ccccn2)nc1-c1ccccc1 | 5.7% | -5.0% | 1µM* | 6.8
CC(C)CNC(=O)COC(=O)c1c2c(nc3ccccc13)/C(=C/c1cccs1)CC2 | 5.6% | 5.62µM* | -18.9%[10 µM] | -8.9
c1ccc(Nc2ncnc3sc4c(c23)CCC4)cc1 | -18.6% | -16.4% | -29.1% | 0.9
O=c1cc(-c2ccc(O)cc2)oc2cc(OC3OC(CO)C(O)C(O)C3O)c(C3OC(CO)C(O)C(O)C3O)c(O)c12 (configuration not stated) | 4.2% | / | / | /
CCOc1ccc(S(=O)(=O)N(C(=O)c2ccco2)c2cc3sc(=O)oc3c3ccccc23)cc1 | -4.2% | 0.2% | 0.891µM* | -0.1
CCCn1nc([N+](=O)[O-])c(C(C#N)c2nc3ccccc3s2)c(Cl)c1=O (configuration not stated) | -13.5% | / | 12.6µM* | -6.9
CCCC/C=C/C(NC(=O)c1ccco1)c1ccccc1 (configuration not stated) | -0.8% | / | -80.3% | -8.4
Cc1ccc(F)cc1-c1ccc(C(=O)N=C(N)N)o1 | 7.1% | / | / | /
CS(=O)(=O)N(CC(=O)NCc1cccnc1)Cc1ccc(Cl)cc1 | 2.6% | -5.1% | 9.2%[0.074 µM] | 1.1
CCOCCn1c(CN2CCN(c3cccc(Cl)c3)CC2)nc2c1c(=O)n(C)c(=O)n2C | 1.0% | -11.7% | -26.4% | -0.1
COc1ccc(C(=O)COC(=O)CNS(=O)(=O)c2ccc(C)cc2)cc1 | 3.7% | 25.1µM* | 1.8%[10 µM] | 2.7
CSc1ccccc1NC(=O)CN(C)CC(=O)NCc1ccccc1 | 35.5µM* | 2.2% | 2.7%[10 µM] | 12.3
CN(C)c1ncnc2ccc(-c3cccnc3)cc12 | 7.5% | / | -137.2% | /

From PubChem BioAssay
